Screening data from PubChem BioAssay.
In the library only some 9.3% were active in any assay of this set; here they are far more common.
NPC1 prom act = NPC1 promoter activation; Huh7 NPC1 promoter luciferase reporter, 24 h; Potency, µM (highest dose often 9.22 µM), usual class: activators; 320,000 compounds, 2.4% hits; also: nearly all actives have a fitted effect of over 60% in size
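Luminescence from an NPC1 promoter-driven luciferase reporter in stably transfected Huh7 cells was measured after 24 h compound treatment at 37 °C, followed by 10 min ambient incubation with luciferase detection reagent.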
ELG1 DNA repair = inhibitors of ELG1-dependent DNA repair in HEK293T cells; Potency, µM (doses to about 46.1 µM), most hits filed as inhibitors; HEK293T ELG1-luciferase reporter, luminescence, 16 h; DNA damage induced by 5-fluorouridine; 330,000 compounds, 2.3% hits; AID 504467; also: nearly all actives have a fitted effect of over 55% in size
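DMSO vehicle served as the neutral condition. Each well held 2,000 cells given 5-fluorouridine plus compound; after 16 hr at 37 °C/5% CO2, ONE-Glo was added and luciferase measured 30 min later.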
ELG1 genotoxic = induces genotoxicity in HEK293T cells with luciferase-tagged ELG1 | HEK293T ELG1-luciferase reporter, luminescence, 16 h | Potency, µM (titrated, usually from 46 µM), usual class: activators | 330,000 compounds, 1.3% hits | AID 504466; also: nearly all actives have a fitted effect of over 60% in size
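DMSO vehicle served as control against compound-treated ELG1-luciferase HEK293T cells; exposure lasted 16 hr at 37 °C and 5% CO2, followed by ONE-Glo luminescence detection after 30 min.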
FLuc modulator = inhibits or activates purified firefly luciferase, miR-21 counter-screen. P08659. purified FLuc, Km substrates, luminescence inhibition. Potency, µM (highest dose often 57.5 µM), usual class: inhibitors. 360,000 compounds, 6.9% hits; also: nearly all actives have a fitted effect of over 55% in size
Target sequence (P08659 whole entry, looked up): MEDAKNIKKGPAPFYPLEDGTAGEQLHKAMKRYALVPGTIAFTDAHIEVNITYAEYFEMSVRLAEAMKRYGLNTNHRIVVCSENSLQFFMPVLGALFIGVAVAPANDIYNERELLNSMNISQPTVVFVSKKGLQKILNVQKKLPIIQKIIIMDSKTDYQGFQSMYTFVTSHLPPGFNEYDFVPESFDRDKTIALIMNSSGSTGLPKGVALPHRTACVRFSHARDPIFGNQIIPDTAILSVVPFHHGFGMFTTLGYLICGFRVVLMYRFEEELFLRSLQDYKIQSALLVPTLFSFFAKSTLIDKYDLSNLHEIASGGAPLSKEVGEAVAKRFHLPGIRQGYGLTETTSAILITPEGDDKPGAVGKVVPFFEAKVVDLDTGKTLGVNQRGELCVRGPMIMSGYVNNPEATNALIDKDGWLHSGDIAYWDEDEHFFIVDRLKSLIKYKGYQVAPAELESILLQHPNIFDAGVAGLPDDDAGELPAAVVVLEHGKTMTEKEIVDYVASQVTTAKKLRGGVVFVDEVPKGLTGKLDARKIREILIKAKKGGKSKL
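Biochemical qHTS of compounds, final roughly 60 µM downward over six points, against 10 nM purified firefly luciferase using Km concentrations of substrates (10 uM D-luciferin, 10 uM ATP) in Tris acetate pH 7.5 buffer; luminescence output.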
Rab9 promoter act = activates the Rab9 promoter; AID 485297; Huh7 Rab9 promoter-luciferase reporter, luminescence, 24 h; 320,000 compounds, 2.8% hits; Potency, µM (series often up to 9.22 µM), actives largely listed as activators; also: nearly all actives have a fitted effect of over 60% in size
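Promoter activation is measured as luciferase luminescence in Huh7 cells stably transfected with a Rab9 promoter–luciferase construct, following 24 h compound exposure at 37 °C and 10 min reagent incubation at ambient temperature.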
SMN2 splice enh = SMN2 splice variant enhancement; HEK293 SMN2-luciferase splicing reporter, luminescence, 30-36 h; Potency, µM (series often up to 46.1 µM), usual class: activators; 210,000 compounds, 2.8% hits; AID 1458; also: nearly all actives have a fitted effect of over 55% in size
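HEK293 cells carry an SMN2 […]–luciferase reporter in which exon 7 inclusion puts luciferase in frame. Cells were plated 10-12 h before compound addition, then incubated 30-36 h at 37C. ONE-Glo luminescence was read; sodium butyrate at 4.5 mM final served as control.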
Numbers stand for hits; i = inactive; ? = inconclusive; nt = not tested or not shown; [ ] = another dose, or the depositor's remark. Calls follow the shape of the dose curve; as a rule, active = well fitted curve in the direction sought with a large enough effect; inconclusive = small, poorly fitted or top-dose-only effect, or another doubt; inactive = no such curve, though single readings can be large; an effect the other way counts as inactive or inconclusive.

SMILES | NPC1 prom act | ELG1 DNA repair | ELG1 genotoxic | FLuc modulator | Rab9 promoter act | SMN2 splice enh
COc1ccc2nc(NNC(=O)C3COc4ccccc4O3)sc2c1 (stereo unspecified) | i | i | i | i | i | i
CCS(=O)(=O)c1ccc(O)c(NC(=O)COc2ccccc2)c1 | i | i | i | i | i | i
COc1ccc(OC(C)c2nc3ccccc3[nH]2)cc1 (stereo unspecified) | nt | nt | nt | i | nt | nt
Cc1ccccc1NC(=O)c1cc(C(=O)c2cc(Cl)ccc2O)cn(-c2ccccc2C)c1=O | i | 20.6µM | i | ? | i | i
O=C(Nc1nc2nc(-c3ccccc3)cc(=O)n2[nH]1)c1ccc(F)cc1 | i | nt | nt | ? | i | i
Cn1/c(=N/N=C/c2ccc(N3CCOCC3)cc2)sc2ccccc21 | ? | ? | i | 3µM | i | i
CC(C)(C)OC(=O)NCCCCCNC(=O)c1nc[nH]c1C(=O)N1CCN(c2ccccc2)CC1 | nt | ? | i | nt | nt | nt
COc1ccccc1C1CCN(c2cc(O)ccc2[N+](=O)[O-])CC1 | i | 12µM | i | i | i | nt
CCOC(=O)C1CCN(S(=O)(=O)c2cc3c(cc2C)NC(=O)CO3)CC1 | i | i | i | i | i | nt
O=C1CSc2ccc(C(=O)Nc3cccc(S(=O)(=O)Nc4ccc(Br)cc4)c3)cc2N1 | i | 13µM | i | ? | i | i
COc1ccc(C(=O)Nc2scc(-c3ccc(Cl)cc3Cl)c2C(N)=O)cc1 | 2.8µM | ? | i | 4.8µM | 3.2µM | i
COc1ccc(N2CCN(C(=O)Cn3nnc(-c4cccs4)n3)CC2)cc1 | i | i | i | i[2.3 µM] | i | i
O=C(CNC(=O)c1ccco1)NCC(=O)OCc1ccc(F)cc1 | i | i | i | i | i | nt
CC(=O)Nc1cccc(NC(=O)CSc2nnc(NC(=O)C3CC3)s2)c1 | i | i | i | ? | i | nt
CC(=O)Oc1ccc(-c2nc3cc(Cl)ccc3c(=O)o2)cc1 | i | i | i | i | i | nt
CCCc1cc(CNC(=O)C2CCC(=O)N(Cc3ccccc3F)C2)on1 (stereo unspecified) | i | i | i | i | i | nt
CCOc1ccccc1N1CC(c2nc3ccccc3n2CCOc2ccc(OC)cc2)CC1=O (stereo unspecified) | nt | nt | nt | i | nt | i
O=C(ON=C1CCN(S(=O)(=O)c2ccccc2)CC1)c1ccc(F)cc1 | i | i | i | i | i | i
O=C(Nc1cccc(-c2nc3ccccc3s2)c1)c1cc(=O)c2ccccc2o1 | i | 9.2µM | i | i | i | i
CC(C)c1cccc2nc3c(c([Si](C)(C)C(C)(C)C)c12)Cn1c-3cccc1=O | nt | nt | nt | nt | nt | i
Cc1cc(C)nc(NC(=O)CSc2nc3ccccc3s2)n1 | ? | ? | 5.8µM | 12µM | 3.2µM | i
CNC(=O)[C@H]1O[C@@H](n2cnc3c(NCc4cccc(I)c4)ncnc32)[C@H](O)[C@H]1O | nt | nt | nt | nt | nt | i
Cc1cc(Nc2ccc(F)c(F)c2)nc(-c2ccccc2O)n1 | i | i | i | i | i | nt
Cc1ccc(NC(=O)c2cnn(-c3ccccc3)c2C)c(C)c1 | 2.5µM | ? | ? | 12µM | 3.2µM | nt
O=C(Nc1ccc(N2CCOCC2)c(Cl)c1)c1ccccc1F | 3.2µM | ? | 5.2µM | 9.5µM | 3.5µM | i
SMILES | NPC1 prom act | ELG1 DNA repair | ELG1 genotoxic | FLuc modulator | Rab9 promoter act | SMN2 splice enh
COCCNC(=O)CSc1nnc(-c2ccc(C)cc2)c(-c2ccc(C)cc2)n1 | i | ? | i | i | i | i
O=C(N/N=C/c1ccc(Cl)cc1Cl)c1cccc(N2CCCC2=O)c1 | i | i | i | 6.75µM | i | nt
Cc1cccc(C)c1NC(=O)/C(C#N)=C/c1ccc(-c2ccc(C(=O)O)cc2)o1 | 0.63µM | ? | ? | 12µM | 2.5µM | nt
CCC(=O)Nc1nc(-c2cc([N+](=O)[O-])cs2)cs1 | i | i | i | i | ? | i
O=C(O)Cc1sc(-c2ccccc2Cl)nc1-c1ccccc1 | i | i | i | 23.9µM | i | i
O=C(COC(=O)c1ccccc1)c1ccc(Br)cc1 | 2.2µM | ? | i | 0.54µM | 4µM | i
CCC/C(=N\NC(=O)CCC(=O)NCc1ccccc1)c1ccccc1 | i | i | i | i | i | i
N=c1c(C(=O)NCCc2ccccc2)cc2c(=O)n3ccccc3nc2n1Cc1ccco1 | i | 21µM | i | i | i | nt
COc1ccccc1N1CCN(/N=C/C=C\c2ccco2)CC1 | 1.12µM | ? | ? | 4.78µM | 2µM | 12.6µM
N#Cc1c(-n2ncnc2-c2cccc(Br)c2)sc2c1CCCCC2 | nt | nt | nt | 3.4µM | nt | i
CCN1CCN(C(c2ccc(SC)cc2)c2c(O)cc(C)n(CCOC)c2=O)CC1 (stereo unspecified) | nt | nt | nt | i | nt | nt
Cc1cccc(CN2C(=O)N(c3ccc(C(C)C)cc3)S(=O)(=O)c3ccccc32)c1 | nt | nt | nt | i | nt | nt
CCC(C)C(NC(=O)C1CCC(C)CC1)C(=O)NC1CCN(Cc2ccccc2)CC1 (stereo unspecified) | i | i | i | i | i | nt
COc1cc(OC)c2c(=O)cc(-c3ccccc3)oc2c1 | ? | ? | 23µM | 5.4µM | ? | nt
Cc1ccc(-c2ccnc(-c3ccc(O)cc3)n2)cc1 | i | ? | ? | 21µM | i | i
C[C@@H]1Oc2ccccc2C=C1/C=C/C(=O)O | nt | nt | nt | nt | nt | i
CCOc1ccc(-c2nnc(SCC(=O)NC3CCCCC3)nc2-c2ccc(OCC)cc2)cc1 | nt | nt | nt | i | nt | nt
Cc1ccc(C#N)c(SCC(=O)Nc2nccs2)n1 | 0.79µM | ? | 1.8µM | i | 0.45µM | 1.8µM
CCOC(=O)c1c(NC(=S)Nc2ccccc2)sc2c1CC(C)(C)SC2 | i | ? | i | i | i | i
Cc1c(C)n(CCCN(C)C)c2ncnc(Nc3ccc(F)cc3)c12 | i | i | i | i | i | nt
COc1ccc(/C=C2\OC(=S)N(C)C2=O)cc1 | i | i | i | i | i | i
O=C(COc1ccccc1Cl)Nc1cccnc1 | ? | ? | ? | 19µM | ? | nt
CCOc1ccc(C(=O)NC(Cc2ccccc2)C(=O)OC)cc1 (stereo unspecified) | i | ? | i | 4.78µM | ? | i
NS(=O)(=O)c1ccc(NC(=O)c2cc(-c3cc(Cl)ccc3O)n[nH]2)cc1 | i | 5.2µM | i | i | i | nt
Clc1ccc(/C=N/Nc2nc(Cl)nc3ccccc23)cc1 | i | ? | ? | 13.5µM | i | i
Cc1ccc(-c2csc(N(CCCN3CCOCC3)C(=O)c3ccco3)n2)cc1 | i | ? | i | i | i | i
Cc1cc2c(NCCc3ccccc3)ncnc2s1 | i | ? | ? | 12µM | i | nt
